Only some compounds are listed: those with a hit (about 1.3% of all), similar ones and a draw of the others.
Giardia FBPA inh-1 = qHTS Assay for Inhibitors of Fructose-1,6-bisphosphate Aldolase from Giardia Lamblia; A8B2U2; purified Giardia FBPA; Potency, µM (top dose mostly 59.6 µM), for the others: top-dose activity, negative = inhibition, usual class: inhibitors; 290,000 tested, 0.71% active; note: nearly all actives have a fitted effect of over 55% in size
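Giardia FBPA (40 nM reagent) was preincubated 10 min at RT with compound (up to 57.5 uM final), then substrate plus GAPDH/TPI/NAD/arsenate coupling system with diaphorase/resazurin was added; resorufin fluorescence (525/598 nm) was read after 20 min.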
AmpC inh no detg = qHTS Inhibitors of AmpC Beta-Lactamase (assay without detergent); Potency, µM (doses to about 57.1 µM), for the others: top-dose activity change, negative = inhibition, hits mostly inhibitors; AmpC nitrocefin hydrolysis, absorbance 480 nm, 0.0001% Triton; P00811; 330,000 tested, 0.52% active;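 note: plate controls were no compound for no effect and no enzyme for full effect; nearly all actives have a fitted effect of over 20% in size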
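20 mM phosphate pH 7.0 + 0.01% (detergent screen) or 0.0001% Triton X-100; 5.3 nM AmpC reagent; cpd preinc 15 min RT; nitrocefin (800 uM stock) to start; A480 q20 s × 4 min; Activity was normalised to no-enzyme and no-compound control wells.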
AmpC detergent = qHTS Inhibitors of AmpC Beta-Lactamase (assay with detergent); P00811; AmpC hydrolysis of nitrocefin, absorbance 480 nm, 0.01% Triton; Potency, µM (highest dose often 114 µM), inactives show at the highest dose activity change, negative = inhibition, hits mostly inhibitors; 370,000 tested, 0.041% active; AID 485294, 2010;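 note: 0% = no-compound wells and -100% = no-enzyme wells; nearly all actives have a fitted effect of over 25% in size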
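AmpC (5.3 nM in the dispensed reagent) in 20 mM phosphate pH 7.0 with 0.01% (detergent screen) or 0.0001% Triton X-100 was preincubated with compounds for 15 min at room temperature. Nitrocefin was then added from an 800 uM solution, and hydrolysis was followed at 480 nm.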
LmPK inh = qHTS Assay for Inhibitors of Leishmania Mexicana Pyruvate Kinase (LmPK). Q27686. purified LmPK, Kinase-Glo ATP luminescence, 1 h. Potency, µM (series often up to 57.5 µM), for the others: top-dose activity change, negative = inhibition, usual class: inhibitors. 290,000 tested, 0.37% active
Target sequence (Q27686 whole entry, looked up): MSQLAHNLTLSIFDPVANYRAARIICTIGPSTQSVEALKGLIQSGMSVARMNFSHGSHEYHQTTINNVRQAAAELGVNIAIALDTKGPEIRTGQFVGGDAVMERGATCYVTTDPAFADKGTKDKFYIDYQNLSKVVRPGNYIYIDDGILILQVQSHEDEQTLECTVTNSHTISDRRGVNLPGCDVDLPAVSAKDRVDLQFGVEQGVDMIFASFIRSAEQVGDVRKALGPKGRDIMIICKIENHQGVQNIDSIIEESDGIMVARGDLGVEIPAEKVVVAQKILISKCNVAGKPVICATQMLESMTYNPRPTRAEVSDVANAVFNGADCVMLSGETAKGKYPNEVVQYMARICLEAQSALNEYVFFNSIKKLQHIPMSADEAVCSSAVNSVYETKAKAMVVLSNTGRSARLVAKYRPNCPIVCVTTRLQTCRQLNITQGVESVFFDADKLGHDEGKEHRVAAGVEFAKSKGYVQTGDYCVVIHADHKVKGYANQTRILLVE
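Screened at intermediate enzyme activity to detect both inhibitors and activators: LmPK at 0.1 nM, with a 0.5 nM enzyme column as activation reference. PEP 0.5 mM, ADP 0.1 mM; ATP detected by luminescence after 1 h.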
AMA1 RON2 block = qHTS for Inhibitors of AMA1-RON; Towards Development of Antimalarial Drug Lead: Primary Screen. AlphaScreen AMA1-biotinylated RON2 peptide binding. Potency, µM (top dose mostly 58.2 µM), without a hit: at the highest dose activity change, negative = inhibition, actives largely listed as inhibitors. 360,000 tested, 0.2% active. AID 720542, 2013;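 note: 0% = vehicle wells and -100% = peptide control; nearly all actives have a fitted effect of over 45% in size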
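AMA1 (3D7) with his tag at 25 nM final met compounds first, then biotinylated RON2 peptide at 25 nM; detection used donor plus acceptor beads, 10 µg/mL apiece, read by AlphaScreen after 30 min at room temperature.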
Giardia growth = qHTS Assay for Inhibitors of Fructose-1,6-bisphosphate Aldolase from Giardia Lamblia: Giardia lamblia growth inhibition; shares compounds with Giardia FBPA inh-1; Giardia lamblia trophozoite growth inhibition; Potency, µM (top dose mostly 57.5 µM), inactives show at the highest dose activity change, negative = inhibition, usual class: inhibitors; 1,500 tested, 5% active;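 note: trophozoites exposed to compound for 48 h at 37 °C; nearly all actives have a fitted effect of over 70% in size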
Mammal cell tox = qHTS Assay for Inhibitors of Fructose-1,6-bisphosphate Aldolase from Giardia Lamblia: Mammalian cellular toxicity; shares compounds with Giardia FBPA inh-1; mammalian cell viability counter-screen, qHTS; Potency, µM (series often up to 57.5 µM), inactives show at the top dose viability change, negative = toxicity, actives largely listed as inhibitors; 1,500 tested, 4% active; AID 2786, 2010;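 note: Chinese hamster ovary cells used as mammalian cytotoxicity surrogate; viability measured as cellular ATP by luminescence; compound exposure lasted 48 h before reading; nearly all actives have a fitted effect of over 60% in size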
Giardia FBPA inh-2 = qHTS Assay for Inhibitors of Fructose-1,6-bisphosphate Aldolase from Giardia Lamblia: Primary screen confirmation | shares compounds with Giardia FBPA inh-1 | purified Giardia aldolase enzyme activity, qHTS | Potency, µM (highest dose often 57.5 µM), without a hit: at the top dose activity change, negative = inhibition, actives largely listed as inhibitors | 1,500 tested, 5% active | AID 2787, 2010; note: nearly all actives have a fitted effect of over 45% in size
Rabbit aldolase = qHTS Assay for Inhibitors of Fructose-1,6-bisphosphate Aldolase from Giardia Lamblia: Rabbit FBPA Selectivity | Potency, µM (doses to about 57.5 µM), without a hit: top-dose activity, negative = inhibition, hits mostly inhibitors | 1,500 tested, 4% active | AID 2794, 2010 | shares compounds with Giardia FBPA inh-1 | Rabbit muscle FBPA enzyme inhibition, selectivity counter-screen; note: nearly all actives have a fitted effect of over 60% in size
GAPDH coupling = qHTS Assay for Inhibitors of Fructose-1,6-bisphosphate Aldolase from Giardia Lamblia: Coupling assay counterscreen confirmation | GAPDH coupling enzyme counterscreen, biochemical, qHTS | Potency, µM (doses to about 57.5 µM), without a hit: at the highest dose activity change, negative = inhibition, usual class: inhibitors | shares compounds with Giardia FBPA inh-1 | 1,500 tested, 6% active; note: nearly all actives have a fitted effect of over 55% in size
The depositor's hits bear a star; ? = inconclusive; / = not tested or not shown; [ ] = remark or other dose. Calls come from the whole dose curve; as a rule, active = well fitted curve in the direction sought with a large enough effect; inconclusive = small, poorly fitted or top-dose-only effect, or another doubt; inactive = no such curve, though single readings can be large; an effect the other way counts as inactive or inconclusive. Unless noted, % is set by controls: 0 for no effect and ±100 for the full control effect; potency is the fitted concentration of half-maximal effect.

SMILES	Giardia FBPA inh-1	AmpC inh no detg	AmpC detergent	LmPK inh	AMA1 RON2 block	Giardia growth	Mammal cell tox	Giardia FBPA inh-2	Rabbit aldolase	GAPDH coupling
CCc1ccc(NC(=O)Nc2ccccc2OCc2cc(=O)n3ccccc3n2)cc1	/	/	-4%	/	/	/	/	/	/	/
Cc1c(NC(=S)NC(=O)c2cccc(Cl)c2)c(=O)n(-c2ccccc2)n1C	13µM*	-6%	-8%	-1%	8%	24%	16%	3%	12%	10%
COc1ccccc1OCC#CCNC1CCCCC1C (configuration not stated)	1.6µM*	7%	-2%	1%	-4%	22%[38.3 µM]	12%	2%	17%	3%
CCCCCC(O)c1ccc([C@H]2CCC(=O)[C@@H]2CCCCCCC(=O)O)cc1 (some centres not stated)	24%	/	/	/	/	/	/	/	/	/
Nc1nc(=S)c2[nH]cnc2[nH]1	3.2µM*	-13%	-21%	/	88%	2%[38.3 µM]	7.1µM*	-12%	-12%	-5%
O=C(NC(=S)Nc1nc2ccccc2s1)c1ccco1	5µM*	-21%	-13%	0%	51%	7.9µM*	?	-3%	12%	8%
O=C(Nc1nc(-c2ccccn2)cs1)c1ccco1	16µM*	-20%	5%	-4%	-59%	?	40µM*	1%	-7%	-19%
COC(=O)c1c(NC(=O)C(C)(C)C)sc2c1CCN(Cc1ccccc1)C2	11µM*	63%	?	2%	-19%	-30%	-16%	-4%	9%	-14%
COc1cc(C(=O)ON=C2C(C)=CC(=O)C=C2C)cc(OC)c1OC	?	-21%	1%	2%	-13%	/	/	/	/	/
CN(C)CCCNCC(=O)c1c(-c2ccccc2)n(C)c2ccccc12	14µM*	9%	?	-11%	?	9%	-3%	3%	-1%	5%
Oc1ccccc1/C=N/Nc1nn[nH]n1	?	-2%	-8%	-12%	42%	/	/	/	/	/
CCOC(=O)c1c(C)oc2c1c(C(c1ccccc1)N1CCOCC1)c(O)c1ccccc12 (configuration not stated)	?	-35%	3%	4%	-13%	/	/	/	/	/
Cc1nc(C(F)(F)F)ccc1C(=O)N1CCC1(C)C(=O)Nc1ccc2c(c1)OCO2 (configuration not stated)	/	/	/	/	-6%	/	/	/	/	/
CCC(c1nnc(SCC(=O)NC2CCCCC2)n1Cc1ccccc1)N(C)C (configuration not stated)	/	78%	-14%	/	12%	/	/	/	/	/
COc1ccccc1NCC(O)COc1ccc(C(C)(C)C)cc1 (configuration not stated)	18µM*	-17%	0%	-2%	?	?	9%	-12%	-1%	-12%
O=C(CSc1n[nH]c(-c2cccs2)n1)NCc1cccs1	-14%	-11%	-22%	0%	-14%	/	/	/	/	/
CCCCCCOc1ccc(/C=C/C(=O)Nc2sc3c(c2C(=O)OC)CCC3)cc1OC	/	/	0%	/	/	/	/	/	/	/
O=C(Nc1nccs1)c1ccccn1	18µM*	-9%	-12%	-27%	100%	?	-15%	1%	2%	3%
C[N+](C)=C1SCC(C)(/C=N/O)S1 (configuration not stated)	14µM*	1%	2%	-2%	39%	58%	-10%	0%	12%	1%
COc1ccc(CCNC(=O)NCCc2c[nH]c3ccccc23)cc1OC	3%	-5%	7%	-1%	1%	/	/	/	/	/
CC(=O)Nc1ccc(S(=O)(=O)N2CCN(Cc3cccnc3)CC2)cc1	?	0%	?	-5%	-29%	/	/	/	/	/
Cc1cc(Nc2ccc(F)cc2)nc(-n2nc(C)cc2C)n1	/	/	-6%	/	/	/	/	/	/	/
Oc1ccc(-c2n[nH]c(=S)n2-c2ccc3c(c2)OCCO3)cc1	-6%	-31%	-7%	?	52%	/	/	/	/	/
O=C(NC1CCCCC1)c1cccnc1C(=O)O	5.6µM*	-13%	-9%	1%	-3%	10%	6%	6%	11%	13%
CC(C)c1nnc(N2C(=O)c3oc4ccccc4c(=O)c3C2c2cccc(O)c2)s1 (configuration not stated)	/	/	24%	/	/	/	/	/	/	/
CC(C)(O)C#Cc1cccc(-c2nc(C(=O)NCCCN3CCOCC3)cc3c2[C@H](CCO)N(S(=O)C(C)(C)C)C3)c1 (some centres not stated)	/	/	/	/	17%	/	/	/	/	/
COc1cc(/C=N\Nc2nncn2N)ccc1OC(C)=O	25µM*	-8%	2%	-2%	37%	-20%	-28%	?	?	?
NC(=O)c1c(NC(=O)Cc2ccccc2)sc2c1CCN(Cc1ccccc1)C2	13µM*	23%	-5%	4%	-3%	?	-9%	-3%	1%	-24%
CCCCN(C)S(=O)(=O)c1ccc(C(=O)Nc2nnc(C3=COCCO3)o2)cc1	18µM*	-22%	7%	1%[11.5 µM]	88%	?	14%	5%	1%	3%

Bioassay records: PubChem BioAssay, National Center for Advancing Translational Sciences (NCATS)
